Drawing on PubChem BioAssay (NCATS), this text covers max response and outcome for 11 compounds.

Several values for one entry are separate records, joined by “and”; a condition that tells them apart may be missing. Equal entries are not always repeated. Records with an inconclusive call do not appear. Activity calls are given as the source filed them. Calls follow the shape of the dose curve; as a rule, active = well fitted inhibition curve with a large enough effect; inconclusive = small, poorly fitted or top-dose-only effect; inactive = flat fitted curve, though single readings scatter.
% is scaled to controls: 0 for no effect and ±100 for the full control effect.

In this test the test system is KB-3-1. Put plainly: Cytotoxic Profiling of Annotated Libraries Using Quantitative High-Throughput Screening (AID 1296008). Also: nearly all actives have a fitted effect of over 60% in size. As to conditions: Five cell lines viability, CellTiter-Glo ATP luminescence, 48-72 h; max response: hits give low values. In short, it runs like this:
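Compounds were pin-transferred onto cells and incubated 48 or 72 hr at 37 degree Celsius, 95% humidity. CellTiter-Glo was added, plates sat 10 min at room temperature, then ATP-coupled luminescence was imaged as the viability read-out.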
`COc1ccc(C2C(=O)c3ccccc3C2=O)cc1`: the max response was 1.39% (inactive).

Regarding `Cc1c(N(C)CS(=O)(=O)O)c(=O)n(-c2ccccc2)n1C`, the max response was 16.1% (inactive). With `OC[C@H]1O[C@H](O[C@]2(CCl)O[C@H](CCl)[C@@H](O)[C@@H]2O)[C@H](O)[C@@H](O)[C@H]1Cl`, the compound was called inactive. As to `C[C@H](CCC(=O)O)[C@H]1CC[C@H]2[C@@H]3C(=O)C[C@@H]4CC(=O)CC[C@]4(C)[C@H]3CC(=O)[C@]12C`, the max response was -9.72% (inactive). Regarding `Cc1cc(O)c(C(C)C)cc1Cl`, the max response was 1.71% (inactive). As to `O=C1c2ccccc2C(=O)C1c1ccccc1`, the max response is -18.6% (inactive).

Consider `Cc1ncc(CSSCc2cnc(C)c(O)c2CO)c(CO)c1O`, for which the max response is -0.0269% (inactive). `NC[C@H]1O[C@H](O[C@H]2[C@H](O)[C@@H](O[C@H]3O[C@H](CO)[C@@H](O)[C@H](N)[C@H]3O)[C@H](N)C[C@@H]2N)[C@H](N)[C@@H](O)[C@@H]1O`: the max response is -1.35% (inactive) and -3.36% (inactive).

For `Cc1ccc(Nc2c(F)cccc2Cl)c(CC(=O)O)c1`, the max response is -12.9% (inactive) and 2.03% (inactive). As for `CC(=O)O[C@]1(C(C)=O)CC[C@H]2[C@@H]3C[C@H](C)C4=CC(=O)CC[C@]4(C)[C@H]3CC[C@@]21C`, the max response is 9.44% (inactive) and the compound was classed as inactive. Regarding `CC(=O)OCC(=O)[C@@]1(O)[C@H](C)C[C@H]2[C@@H]3CCC4=CC(=O)C=C[C@]4(C)[C@@]3(F)[C@@H](O)C[C@@]21C`, the max response is 31.1% (inactive) and 2.64% (inactive); the result was inactive.
